Screens as filed in PubChem BioAssay.
TDP1 cell noCPT: qHTS for Inhibitors of human tyrosyl-DNA phosphodiesterase 1 (TDP1): qHTS in cells in absence of CPT. Potency, µM (doses to about 46.2 µM), actives largely listed as inhibitors. DT40 Tdp1-/- hTDP1 cells, no CPT, ATP luminescence, 48 h. AID 686978, 2013. 420,000 tested, 15% active; note: nearly all actives have a fitted effect of over 55% in size
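Chicken DT40 Tdp1-/- cells complemented with human TDP1, screened without camptothecin (DMSO vehicle only), 400 cells/well. Compounds pin-transferred, cells incubated at 37 °C for at least 48 hr. Growth read as ATP-dependent luminescence (CellTiter-Glo, 30 min at RT).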
IL1B secr inh: inhibitors of inflammasome signaling (IL-1 beta secretion). THP-1 LPS/ATP IL-1B secretion, AlphaLISA, 16 h; stronger effect = lower value. activity change, % at 57.5 µM. 360,000 tested, 4.7% active. AID 743279; in the data active = activity change below about -50%; inconclusive = mostly about -30% to -49%
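THP-1 cells pretreated 1 hr with compounds (up to 57.5 uM final), then stimulated with LPS (250 ng/mL final) plus ATP (1.25 mM final); secreted IL-1B measured by AlphaLISA after 16 hr, decreased signal indicating inhibition.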
DT40 TDP1 CPT: growth inhibition of DT40 Tdp1-/-;hTDP1 cells with camptothecin (screen for TDP1 inhibitors) | chicken DT40 Tdp1-/-;hTDP1 cells + 20 nM CPT, ATP luminescence, 48 h | 420,000 tested, 12% active | Potency, µM (series often up to 46.2 µM), actives largely listed as inhibitors; note: nearly all actives have a fitted effect of over 55% in size
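Chicken DT40 Tdp1-/- cells complemented with human TDP1, 400 cells/well, exposed to compounds plus 20 nM camptothecin for at least 48 h at 37 C; viability read as ATP content by CellTiter-Glo luminescence.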
ASM inhibitor: inhibitors of human secretory acid sphingomyelinase. Potency, µM (titrated, usually from 57.5 µM), hits mostly inhibitors. AID 504937. placental ASM, HMU-PC fluorogenic substrate, 60 min. 340,000 tested, 0.006% active. P17405
Target sequence (P17405 47-631 limits assumed): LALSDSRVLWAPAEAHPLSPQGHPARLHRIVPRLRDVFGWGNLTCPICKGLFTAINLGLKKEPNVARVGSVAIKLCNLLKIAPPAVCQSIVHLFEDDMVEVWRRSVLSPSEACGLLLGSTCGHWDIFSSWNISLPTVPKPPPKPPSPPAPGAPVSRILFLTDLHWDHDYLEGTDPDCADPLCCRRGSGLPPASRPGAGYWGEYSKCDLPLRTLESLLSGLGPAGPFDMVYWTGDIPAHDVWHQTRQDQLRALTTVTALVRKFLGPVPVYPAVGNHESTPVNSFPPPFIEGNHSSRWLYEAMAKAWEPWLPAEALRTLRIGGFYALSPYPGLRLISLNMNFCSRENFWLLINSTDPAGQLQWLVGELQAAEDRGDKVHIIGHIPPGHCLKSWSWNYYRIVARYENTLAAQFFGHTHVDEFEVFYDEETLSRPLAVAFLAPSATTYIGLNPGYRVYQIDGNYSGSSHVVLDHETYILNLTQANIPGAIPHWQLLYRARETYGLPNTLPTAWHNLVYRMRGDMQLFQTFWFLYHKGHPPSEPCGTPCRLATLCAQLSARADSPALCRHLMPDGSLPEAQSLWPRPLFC
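Fluorescence read-out (Ex 386 nm, Em 447 nm) after stopping the reaction at pH 10. Enzyme: ASM from human placenta; substrate HMU-PC0, 9 uM final; 60 min, 37 °C. Compound preincubation 10 min, ambient temperature.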
TGFb SMAD3 inh: TGF-b pathway inhibition | HepG2 CAGA-GFP TGF-b/SMAD3 reporter, GFP fluorescence, 18 h; TGF-beta stimulated, 500 pg/mL final | 410,000 tested, 1.2% active | Potency, µM (titrated, usually from 46.1 µM), usual class: inhibitors; note: nearly all actives have a fitted effect of over 65% in size
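Read-out: total well GFP (ex488/em500-530) summed from mean per-cell fluorescence. Cells: HEPG2 CAGA-GFP, 1% FBS DMEM, 18 h at 37 degrees C with 500 pg/mL final TGF-beta. Unstimulated wells served as the full-inhibition control; stimulated DMSO wells = 0%.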
HepG2 viability: HepG2 cytotoxicity, counter-screen for TGF-b inhibitors; HepG2 CAGA-GFP viability, ATP luminescence, 18 h; Potency, µM (highest dose often 46.1 µM), actives largely listed as cytotoxic; 410,000 tested, 0.76% active; AID 588856
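HepG2 CAGA-GFP cells (1000/well, DMEM with 1% FBS) received compound, then TGF-beta at 500 pg/mL final, and were incubated 18 hours at 37 degrees C. Viability was read by CellTiter-Glo luminescence. Media-only wells were set as complete cell-killing and DMSO as no toxicity.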
A number is an active result; – = inactive; ? = inconclusive; · = no result shown; [ ] = dose if it differs, or a comment. Rows were chosen to be rich in hits. Some 19% of all compounds tested hit in one or more screens of this group. Unless noted, calls come from the whole dose curve; as a rule, active = well fitted curve in the direction sought with a large enough effect; inconclusive = small, poorly fitted or top-dose-only effect, or another doubt; inactive = no such curve, though single readings can be large; an effect the other way counts as inactive or inconclusive.

SMILES	TDP1 cell noCPT	IL1B secr inh	DT40 TDP1 CPT	ASM inhibitor	TGFb SMAD3 inh	HepG2 viability
Cc1ccc(C(=O)OCC(=O)NCc2ccccc2)cc1S(=O)(=O)N1CCCCC1	?	–	15µM	–	–	–
CNc1c(NC(=O)COc2ccc(Cl)cc2)c(=O)oc2ccccc12	–	–	–	–	–	–
Cn1c(SCc2ccccc2)nnc1-c1ccc(O)cc1	–	–	–	–	–	–
N/C(CN1CCCC1=O)=N\OC(=O)c1ccccc1Cl	–	–	–	–	?	–
O=C(C1CCCCC1)N(Cc1ccccc1)c1ccccn1	?	–	?	–	–	–
CCn1c(=O)c2cc(C(=O)Nc3ccccc3OC)sc2c2ccccc21	20.6µM	–	14.6µM	–	–	–
CCc1ccc(CNC(=O)c2ccc(NC(=O)C3=CSCCO3)cc2)cc1	–	–	–	–	–	–
CCOc1ccccc1O[C@H](c1ccccc1)[C@H]1CNCCO1	19µM	–	30µM	–	–	–
COC(=O)[C@@H](Cc1ccccc1)NC(=O)Cn1cc(C)c(=O)[nH]c1=O	–	–	–	–	–	–
CCN(C(=O)C(NS(=O)(=O)c1cccc2nsnc12)c1ccccc1)c1ccccc1 (configuration not stated)	23.1µM	·	?	·	–	–
Cc1ccc(NC(=O)CCNC(=O)c2ccccc2Cl)cc1S(=O)(=O)N1CCCCCC1	?	–	?	–	?	–
CNc1cncc(-c2cc(OC)ccc2OC)n1	–	–	–	·	–	–
CCOC(=O)C(=O)N(C)c1c(CC)nc2c(OCc3ccc(Cl)cc3)cccn12	?	–	?	·	?	–
CCc1ccccc1NC(=O)COC(=O)C1C2CC3OC(=O)C1C3C2 (configuration not stated)	–	–	–	–	–	–
CCOC(=O)CNC(=O)c1cc2c(=O)[nH]c3ccc(C)cc3c2s1	–	–	–	–	–	–
CCOC(=O)c1sc2ncn(CC(=O)Nc3ccc(N(C)C)cc3)c(=O)c2c1C	–	·	–	·	?	–
CC1(c2nnnn2Cc2ccccc2)CCC(=O)N1C1CC1 (configuration not stated)	–	–	–	·	·	·
Cc1cccc(N(C)C(=O)c2cc3cc4ccc(C)cc4nc3o2)c1	18µM	–	12µM	–	–	–
COc1ccc(CCNC(=O)CSc2cn(CCNC(=O)c3ccccc3F)c3ccccc23)cc1OC	?	·	?	·	?	–
CC(C)(C)Nc1nc(N2CCCC2)nc(N2CCCC2)n1	16.4µM	–	?	–	?	–
C[C@H](NC(=O)c1ccccc1Cl)C(=O)OCC(=O)NNC(=O)c1cccs1	–	–	–	–	–	–
COc1cccc(NC(=O)CSc2nnc(-c3ccco3)c(-c3ccco3)n2)c1	–	–	?	–	–	–
COc1ccc(S(=O)(=O)N2CCOCC2)cc1NC(=O)c1cccc2c(=O)c(C)c(-c3ccccc3)oc12	5.2µM	–	?	–	–	–
CCOc1ccc(NS(=O)(=O)c2cc(NC(=O)CCC(=O)c3cccs3)ccc2Cl)cc1	?	–	29.1µM	–	?	–
CCc1ccc2[nH]c(=O)c(CN(CCCN3CCOCC3)C(=O)Nc3ccc(F)cc3)cc2c1	13µM	?	?	–	–	–
SMILES	TDP1 cell noCPT	IL1B secr inh	DT40 TDP1 CPT	ASM inhibitor	TGFb SMAD3 inh	HepG2 viability
O=C(CCCN1C(=O)/C(=C/c2ccccc2Cl)SC1=S)N1CCCC1	21µM	-66	?	–	?	–
O=c1nc(/C=C/c2ccc(O)c(O)c2)oc2ccccc12	–	–	–	–	–	–
COC(=O)c1sccc1-n1cc2c(c1-c1ccccc1)c(=O)n(C)c(=O)n2C	21µM	–	?	·	?	–
COc1ccc(/C=C2\SC(=NCc3ccccc3)N(Cc3ccccc3)C2=O)cc1OC	?	–	–	–	–	–
O=C(NC1CCS(=O)(=O)C1)/C(=C\c1ccco1)NC(=O)c1ccccc1 (configuration not stated)	–	-63	–	–	–	–
CC(OC(=O)c1cccc(O)c1)C(=O)N(C)Cc1ccccc1 (configuration not stated)	–	–	–	–	–	–
CC(Cc1cccs1)NC(=O)c1cccs1 (configuration not stated)	–	–	–	–	–	–
Cc1c(-c2ccccc2)nc2ccccc2c1C(=O)NCc1cccs1	16µM	–	?	–	–	–
CCc1ccc(OCC(=O)Nc2ccncc2)c(Br)c1	10µM	–	?	–	–	–
CCOc1ccc(CCNC(=O)c2[nH]c(C)c(C(C)=O)c2CC)cc1OCC	23µM	–	18µM	–	–	–
CCc1nc2ccc(C(=O)Nc3ccc4c(c3)OCC(=O)N4)cn2c1N(CC)CCOC	?	–	?	·	–	–
CCS(=O)(=O)c1nc(S(=O)(=O)c2ccc(C)cc2)c(NCC(C)C)s1	?	·	?	·	–	–
COc1ccc(C)cc1NC(=O)CN1CCN(S(=O)(=O)c2ccc(C(C)C)cc2)CC1	16.4µM	–	?	–	–	–
CCCCCn1c(NC(=O)c2ccco2)c(S(=O)(=O)c2ccc(C)cc2)c2nc3ccccc3nc21	18.4µM	–	20.6µM	–	?	–
COc1ccc(C(CNC(=O)c2ccc(-c3cccc(C(F)(F)F)c3)o2)N2CCOCC2)cc1 (configuration not stated)	21µM	–	?	–	–	–
Cc1cc(C(=O)NC2CCCCC2C)c2ccccc2n1 (configuration not stated)	–	–	–	–	–	–
